Consider seven compounds from PubChem BioAssay (NCI).

Where “and” joins values, the source holds several entries; their conditions need not be identical. Equal values may be shown once. The panel holds about 83,000 compounds, 20% with a hit somewhere; the sample as a whole holds those more often.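 How to read the values: 0–100, growth inhibition (40 = 60% inhibited); 0, no net growth; -100 to 0, cell death (-40 = 40% of starting cells died; -100 = all dead).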 Calls of active or inactive are those of the source. How the source made its calls: active means growth percent below 10; inactive means the rest.

Test in all cases: NCI-60 one-dose screen, 48 h (100 = growth as untreated, 0 = no growth, -100 = all killed)
What all share (settings): 10 µM unless noted

Assay [1] deals with HCT-15 colon.
In assay [2] the test system is HT29 colon.
Assay [3] concerns SNB-75 CNS.
In assay [4] the test system is SNB-19 CNS.
The test system of assay [5] is U251 CNS.
Assay [6] relates to PC-3 prostate.
Assay [7] has as its system SK-MEL-5 melanoma.
The subject of assay [8] is UACC-62 melanoma.
Assay [9] deals with LOX IMVI melanoma.
For assay [10], the system named is SK-MEL-28 melanoma.
The subject of assay [11] is SK-MEL-2 melanoma.
Assay [12] relates to EKVX NSCLC.
In assay [13] the test system is SN12C renal.
In assay [14] the test system is UO-31 renal.
Assay [15] relates to TK-10 renal.
The subject of assay [16] is ACHN renal.
The test system of assay [17] is CAKI-1 renal.
The test system of assay [18] is A498 renal.
The subject of assay [19] is CCRF-CEM leukemia.
The test system of assay [20] is MOLT-4 leukemia.

Take `Cc1ccc(/C=C2\COc3ccc(O)c(O)c3C2=O)cc1`: the growth in [1] was -16.5% (active); in [2], 12.9% (inactive); in [3] it was 13.5% (inactive); in assay [4], 24.8% (inactive); in assay [5] it was -3.38% (active); in assay [6], -10.4% (active). In addition, the growth in assay [7] was 1.84% (active); in [8], -19.7% (active); in assay [9], -83.3% (active); in assay [10], 35.6% (inactive); in [11] it was 48.8% (inactive); in assay [12], 28.2% (inactive). In addition, the growth is -77.6% (active) in assay [13]; -97.3% (active) in assay [14]; 8.12% (active) in assay [15]; -77.6% (active) in [16]; -27.6% (active) in assay [17]; 6.45% (active) in assay [18]. The growth in assay [19] is 3.17% (active); in assay [20], 1.48% (active).

On to `CCOC(=O)c1cnn(CC(O)CC)c1NC(=O)NCc1ccccc1C(F)(F)F` (stereo not drawn), for which the growth was 103% (inactive) in assay [1]; 86.5% (inactive) in assay [2]; 96% (inactive) in assay [3]; 104% (inactive) in assay [4]; 101% (inactive) in assay [5]; 90.8% (inactive) in assay [6]. Also, the growth is 97.6% (inactive) in assay [7]; 88.5% (inactive) in [8]; 95.5% (inactive) in assay [9]; 108% (inactive) in assay [10]; 87.3% (inactive) in [11]; 91.8% (inactive) in assay [12]. The growth in assay [13] is 101% (inactive); in [14] it was 77.6% (inactive); in [15] it was 101% (inactive); in assay [16], 102% (inactive); in [17] it was 77.6% (inactive); in assay [18], 105% (inactive). The growth in assay [19] was 84.9% (inactive); in assay [20], 87.2% (inactive).

On to `C=C(c1ccc(C(=O)O)cc1)c1cc2c(cc1C)C(C)(C)CCC2(C)C`, for which the growth is 74.7% (inactive) and 65.1% (inactive) in [1]; 93.2% (inactive) and 62.7% (inactive) in [2]; 94.9% (inactive) and 82.7% (inactive) in [3]; 75.2% (inactive) and 79.6% (inactive) in assay [4]; 84.1% (inactive) and 62.8% (inactive) in [5]; 68.9% (inactive) in [6]. In addition, the growth in assay [7] was 83% (inactive) and 76.6% (inactive); in assay [8], 74.3% (inactive) and 58.7% (inactive); in [9], 80.2% (inactive) and 81.8% (inactive); in assay [10], 137% (inactive) and 72.9% (inactive); in assay [11], 47.7% (inactive) and 56.2% (inactive); in assay [12], 57.5% (inactive) and 56.7% (inactive). In addition, the growth in assay [13] was 87.5% (inactive) and 77.5% (inactive); in assay [14], 71.3% (inactive) and 66.9% (inactive); in assay [15], 89.8% (inactive); in assay [16], 74.1% (inactive) and 57.5% (inactive); in assay [17], 70.4% (inactive) and 82.1% (inactive); in [18] it was 133% (inactive) and 110% (inactive). In addition, the growth is 60.4% (inactive) and 90% (inactive) in assay [19]; 71.2% (inactive) and 79.4% (inactive) in assay [20].

For `COc1ccc(-c2cc(=O)c3c(O)cc(O)cc3o2)cc1`, the growth in assay [1] is 103% (inactive) and 100% (inactive); in assay [2], 110% (inactive) and 109% (inactive); in assay [3], 99.1% (inactive) and 118% (inactive); in assay [4] it was 105% (inactive) and 83.4% (inactive); in assay [5], 92.9% (inactive) and 84% (inactive); in [6], 94.9% (inactive) and 83.8% (inactive). Further, the growth in [7] is 104% (inactive) and 92.7% (inactive); in assay [8], 104% (inactive) and 96.9% (inactive); in assay [9] it was 82.8% (inactive) and 91.6% (inactive); in [10], 113% (inactive) and 111% (inactive); in assay [11], 116% (inactive); in [12], 103% (inactive). Further, the growth in assay [13] is 102% (inactive) and 82% (inactive); in assay [14], -74.8% (active) and 92.7% (inactive); in assay [15], 119% (inactive) and 104% (inactive); in assay [16] it was 97.5% (inactive) and 97.2% (inactive); in assay [17], 108% (inactive) and 105% (inactive); in [18] it was 97.5% (inactive). Further, the growth in assay [19] is 94.2% (inactive) and 86.6% (inactive); in assay [20], 76.4% (inactive) and 85.6% (inactive).

Consider `Cn1cc(-c2nonc2-c2cn(C)c3ccc(Br)cc23)c2ccccc21`, for which the growth in assay [1] was 26.1% (inactive); in assay [2], 9.17% (active); in assay [3] it was -0.37% (active); in assay [4], 27.6% (inactive); in assay [5] it was 23.3% (inactive); in [6], 32% (inactive). Moreover, the growth in assay [7] was 37.2% (inactive); in assay [8] it was 21.8% (inactive); in [9] it was 31.2% (inactive); in assay [10], 55.9% (inactive); in assay [11] it was 33.5% (inactive); in assay [12], 48.6% (inactive). Besides, the growth in assay [13] was 37.1% (inactive); in assay [14], 32.3% (inactive); in [15], 60.7% (inactive); in [16], 33.5% (inactive); in [17] it was 25.8% (inactive); in assay [18], -5.37% (active). In addition, the growth was 15.5% (inactive) in assay [19] and 27.2% (inactive) in assay [20].

With `CCN(c1cc(-c2ccc(CN3CCC(/C=C/S(=O)(=O)c4ccccc4)CC3)cc2)cc(C(=O)NCc2c(C)cc(C)[nH]c2=O)c1C)C1CCOCC1`, the growth in assay [1] is 54.8% (inactive); in assay [2], 21.2% (inactive); in assay [3] it was 37.5% (inactive); in [4] it was 80.1% (inactive); in [5], 66.9% (inactive); in assay [6], 53.7% (inactive). Further, the growth in assay [7] was 71.9% (inactive); in assay [8], 76.6% (inactive); in assay [9], 68.9% (inactive); in assay [10], 97.9% (inactive); in assay [11] it was 92.5% (inactive); in assay [12], 87.4% (inactive). Besides, the growth in assay [13] was 63.6% (inactive); in assay [14] it was 44.7% (inactive); in assay [15], 121% (inactive); in [16], 80% (inactive); in assay [17], 51.4% (inactive); in assay [18], 51.1% (inactive). Also, the growth in [20] is 26.8% (inactive).

Turning to `COc1ccc2nc3cc(Cl)ccc3c(NCCCNCCC(C)O)c2c1` (stereo not drawn), the growth in assay [1] was 2.36% (active); in assay [2], 4% (active); in assay [3], -58.8% (active); in assay [4] it was -25.6% (active); in assay [5], -41.4% (active); in [6], -50% (active). Also, the growth in assay [7] is -96.7% (active); in assay [8], -57% (active); in [9] it was -68% (active); in [10], -59.3% (active); in assay [11], -48.2% (active); in assay [12], -7.41% (active). For the same compound, the growth was -25.9% (active) in [13]; -28.1% (active) in [14]; 8.67% (active) in [15]; -1.05% (active) in [16]; -3.91% (active) in [17]; -79% (active) in assay [18]. The growth in assay [20] is -18.1% (active).
